According to PubChem BioAssay:
Active and inactive are the calls of the source.

Experiments:
[1] = optical density shifts of acrAB sulA E. coli – strain DRC41, OD650, 48 h, E. coli filamentation inducer project, primary screen (AID 1152); conditions: higher = more signal, called active from +8 up or from −8 down;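 also: E. coli MC1000 strain DRC41 lacking acrAB efflux pump and sulA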
[2] = probe aLefty1 binding on compound microarray – biochemical, small-molecule microarray, 635/667 nm fluorescence, primary screen (AID 1153); conditions: higher = more signal;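 also: score merges spot fluorescence with signal-to-noise ratio from the scanned slide images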
[3] = plasmodial surface anion channel blockers, osmotic lysis – cell-based, P. falciparum Indochina, OD700, 1 h, primary screen (AID 1154); conditions: P. falciparum Indochina infected RBC osmotic lysis, higher = more signal, called active from +8 up or from −8 down
[4] = plasmodial surface anion channel blockers, osmotic lysis – cell-based, P. falciparum Indochina, OD700, 2 h, primary screen (AID 1155);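 also: lysis reports solute entry through the parasite surface anion channel PSAC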; conditions: P. falciparum Indochina infected erythrocytes, higher = more signal, called active from +8 up or from −8 down
[5] = changes in parasitized red cell lysis, either direction – P. falciparum Indochina, OD700, 3 h, PSAC antagonist project, primary screen (AID 1156); conditions: P. falciparum-infected erythrocytes, osmotic lysis, higher = more signal, called active from +8 up or from −8 down
[6] = plasmodial surface anion channel blockers, osmotic lysis – cell-based, P. falciparum Indochina, OD700, 18 h, primary screen (AID 1157); conditions: P. falciparum Indochina infected erythrocytes, osmotic lysis OD700, 18 h; higher = more signal, called active from +8 up or from −8 down
[7] = S6 kinase pathway phospho-S6 level changes – cell-based, A549, cytoblot, luminescence, serum-stimulated, primary screen (AID 1158); conditions: 5 h, higher = more signal;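 also: serum-stimulated A549 lung adenocarcinoma cells; signal is phosphorylated S6 detected by cytoblot immunostaining with HRP secondary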
[8] = target: NADPH oxidase 2 (Homo sapiens) (UniProt P04839); experiment: compounds shifting NOX2 Amplex Red fluorescence – cell-based, HEK293-NOX2, PMA-stimulated, NOX inhibitor project, primary screen (AID 1159); conditions: 45 min, higher = more signal, called active from +8 up or from −8 down; also: test concentration not given here
Chain of NADPH oxidase 2 (Homo sapiens) (P04839 whole entry, looked up): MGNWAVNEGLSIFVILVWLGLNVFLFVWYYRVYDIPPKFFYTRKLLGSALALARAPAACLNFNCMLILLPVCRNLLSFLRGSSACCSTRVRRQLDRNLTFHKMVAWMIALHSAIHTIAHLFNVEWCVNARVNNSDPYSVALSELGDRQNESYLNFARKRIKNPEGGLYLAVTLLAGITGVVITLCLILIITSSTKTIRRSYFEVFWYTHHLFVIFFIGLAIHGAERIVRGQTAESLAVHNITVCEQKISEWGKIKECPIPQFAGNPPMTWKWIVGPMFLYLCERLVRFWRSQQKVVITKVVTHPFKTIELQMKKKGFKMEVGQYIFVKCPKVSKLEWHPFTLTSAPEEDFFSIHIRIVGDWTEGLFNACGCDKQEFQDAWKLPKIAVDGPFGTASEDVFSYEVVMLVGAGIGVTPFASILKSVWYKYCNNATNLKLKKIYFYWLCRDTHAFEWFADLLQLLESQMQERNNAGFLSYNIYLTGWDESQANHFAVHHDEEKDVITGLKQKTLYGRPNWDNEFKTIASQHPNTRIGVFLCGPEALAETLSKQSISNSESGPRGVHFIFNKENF

[9] = target: NADPH oxidase 4 (Homo sapiens) (UniProt Q9NPH5); experiment: compounds shifting NOX4 Amplex Red fluorescence – cell-based, HEK293-NOX4, tetracycline-induced, NOX inhibitor project, primary screen (AID 1160); conditions: HEK293-NOX4, Amplex Red H2O2 fluorescence, 45 min; higher = more signal, called active from +8 up or from −8 down
Chain of NADPH oxidase 4 (Homo sapiens) (Q9NPH5 whole entry, looked up): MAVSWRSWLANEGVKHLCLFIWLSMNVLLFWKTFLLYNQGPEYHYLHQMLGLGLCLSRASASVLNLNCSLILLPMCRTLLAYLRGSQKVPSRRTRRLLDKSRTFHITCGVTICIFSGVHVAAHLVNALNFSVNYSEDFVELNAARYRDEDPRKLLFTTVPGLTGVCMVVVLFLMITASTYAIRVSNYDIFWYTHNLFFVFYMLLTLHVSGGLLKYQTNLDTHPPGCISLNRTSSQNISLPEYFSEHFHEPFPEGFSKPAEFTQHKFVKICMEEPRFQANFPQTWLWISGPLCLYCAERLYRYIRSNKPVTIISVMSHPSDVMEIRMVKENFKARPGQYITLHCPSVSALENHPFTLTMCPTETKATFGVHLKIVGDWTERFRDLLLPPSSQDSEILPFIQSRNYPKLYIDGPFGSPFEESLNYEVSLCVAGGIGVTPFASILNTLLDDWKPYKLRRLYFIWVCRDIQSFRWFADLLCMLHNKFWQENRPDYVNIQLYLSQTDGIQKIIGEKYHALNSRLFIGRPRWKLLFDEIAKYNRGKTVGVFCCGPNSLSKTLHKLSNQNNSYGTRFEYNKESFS

[10] = target: NADPH oxidase 5 (Homo sapiens) (UniProt Q96PH1); experiment: compounds shifting NOX5 Amplex Red fluorescence – cell-based, HEK293-NOX5, NOX inhibitor project, primary screen (AID 1161); conditions: HEK293-NOX5, ionomycin, 45 min, higher = more signal
Chain of NADPH oxidase 5 (Homo sapiens) (Q96PH1 whole entry, looked up): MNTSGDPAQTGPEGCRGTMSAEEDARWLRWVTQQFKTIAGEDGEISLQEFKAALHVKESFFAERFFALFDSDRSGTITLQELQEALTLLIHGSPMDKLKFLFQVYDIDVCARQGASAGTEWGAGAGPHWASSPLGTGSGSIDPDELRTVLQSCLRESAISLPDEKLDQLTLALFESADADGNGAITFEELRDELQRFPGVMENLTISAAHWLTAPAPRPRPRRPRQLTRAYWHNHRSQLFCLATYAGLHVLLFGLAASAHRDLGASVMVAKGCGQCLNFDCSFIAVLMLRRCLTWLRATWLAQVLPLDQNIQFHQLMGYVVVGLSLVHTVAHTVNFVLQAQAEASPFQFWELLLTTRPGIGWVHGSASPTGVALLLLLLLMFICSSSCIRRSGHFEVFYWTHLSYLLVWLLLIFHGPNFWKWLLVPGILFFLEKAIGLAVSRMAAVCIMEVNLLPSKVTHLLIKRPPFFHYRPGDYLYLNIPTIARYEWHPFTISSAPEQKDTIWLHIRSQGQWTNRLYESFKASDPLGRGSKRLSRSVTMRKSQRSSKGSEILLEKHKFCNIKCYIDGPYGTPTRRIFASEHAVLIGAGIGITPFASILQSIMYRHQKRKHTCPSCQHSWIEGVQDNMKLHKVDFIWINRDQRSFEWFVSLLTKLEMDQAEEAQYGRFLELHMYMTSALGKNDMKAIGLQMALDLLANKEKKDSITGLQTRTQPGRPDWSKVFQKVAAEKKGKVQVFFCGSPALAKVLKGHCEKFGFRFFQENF

[11] = compound effects on lung adenocarcinoma cell viability – A549, calcein-AM fluorescence, 48 h, basal, profiling panel (AID 1162); conditions: higher = more signal; also: test concentration not given here
[12] = compound effects on differentiated 3T3-L1 adipocyte viability – cell-based, 3T3-L1 adipocytes, calcein-AM fluorescence, 48 h, basal, profiling panel (AID 1163); conditions: 3T3-L1 adipocytes viability, higher = more signal; also: test concentration not given here
[13] = compound effects on hepatocellular carcinoma cell viability – HepG2, calcein-AM fluorescence, 48 h, basal, profiling panel (AID 1164); conditions: higher = more signal; also: test concentration not given here
[14] = compound effects on multiple myeloma cell viability – MM1S, calcein-AM fluorescence, 48 h, basal, profiling panel (AID 1165); conditions: higher = more signal; also: test concentration not given here
[15] = calcein-AM signal in unstimulated myeloma cells – cell-based, calcein-AM fluorescence, 48 h, PK04 Diversity Set, profiling panel (AID 1166); conditions: RPMI8226 myeloma viability, higher = more signal;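 also: cells grown under basal conditions without added stimulus; test concentration not given here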
[16] = JC-1 mitochondrial signal, unstimulated HepG2 cells – cell-based, JC-1 fluorescence, 24 h, 100 nL compound, profiling panel (AID 1167); conditions: HepG2 mitochondrial potential, higher = more signal; also: test concentration not given here
[17] = JC-1 mitochondrial signal, unstimulated adipocytes – cell-based, JC-1 fluorescence, 3T3-L1 adipocytes, 24 h, 100 nL compound, profiling panel (AID 1168); conditions: JC-1 mitochondrial fluorescence, higher = more signal, called active from +8 up or from −8 down; also: test concentration not given here
[18] = JC-1 mitochondrial signal, unstimulated myeloma cells – cell-based, JC-1 fluorescence, RPMI8226, 24 h, 100 nL compound, profiling panel (AID 1169); conditions: JC-1 mitochondrial potential fluorescence, higher = more signal; also: test concentration not given here
[19] = JC-1 mitochondrial signal, unstimulated MM1S myeloma – cell-based, JC-1 fluorescence, 24 h, 100 nL compound, profiling panel (AID 1170); conditions: MM1S mitochondrial potential, higher = more signal; also: test concentration not given here
[20] = resazurin metabolic signal in A549 cells – cell-based, resazurin fluorescence, 24 h, PK04 Diversity Set, profiling panel (AID 1171); conditions: A549 viability, higher = more signal, called active from +8 up or from −8 down; also: test concentration not given here

Structure (SMILES) | z-score [1] | composite z-score [2] | z-score [3] | z-score [4] | z-score [5] | z-score [6] | z-score [7] | z-score [8] | z-score [9] | z-score [10] | z-score [11] | z-score [12] | z-score [13] | z-score [14] | z-score [15] | z-score [16] | z-score [17] | z-score [18] | z-score [19] | z-score [20]
COCCOC(=O)N1C(=O)[C@@]2(c3ccccc31)[C@H](c1ccccc1OCCO)N1[C@H](c3ccccc3)[C@H](c3ccccc3)OC(=O)[C@H]1[C@@H]2C(=O)N1CCc2cc(OC)c(OC)cc2C1 | 0.0509 (inactive) | 0.433 | 2.79 (inactive) | 1.2 (inactive) | 1.68 (inactive) | 0.654 (inactive) | 0.0753 | 1.15 (inactive) | 0.39 (inactive) | -0.157 | -0.322 | 1.09 | -0.628 | -1.87 | -1.49 | 0.822 | 0.977 (inactive) | -0.337 | -0.582 | -0.395 (inactive)
C=C(/C(=C/C[C@@H](OC(=O)c1ccncc1)c1cccc(OCCO)c1)c1cc(C(=O)OC)ccc1OC)C(C)C | 0.987 (inactive) | 0.649 | 15 (active) | 3.01 (inactive) | 2.43 (inactive) | 1.04 (inactive) | 0.421 | 2.05 (inactive) | 1.09 (inactive) | -0.951 | 1.49 | 0.358 | 1.21 | -2.98 | -2.77 | 2.71 | 0.544 (inactive) | -0.303 | -1.02 | 0.804 (inactive)
CC(C)C[C@@H]1NC(=O)[C@@H]2C[C@H](C(=O)NCCCC[N+](C)(C)C)[C@H](c3cccc(OCCO)c3)N2C1=O | -0.44 (inactive) | 0.115 | 3.73 (inactive) | 1.16 (inactive) | -0.369 (inactive) | 0.645 (inactive) | -0.102 | -1.2 (inactive) | -0.152 (inactive) | -0.372 | -0.316 | -0.0337 | -0.75 | -1.3 | -0.122 | -1.16 | -0.915 (inactive) | 0.789 | -0.132 | -0.331 (inactive)
CN(C)CCCNC(=O)[C@@]1(Cc2ccccc2I)c2ccccc2C(=O)N(Cc2ccccc2Cl)[C@H]1c1ccc(CO)cc1 | -2.91 (inactive) | 0.208 | 10.7 (active) | 0.867 (inactive) | -0.613 (inactive) | 0.524 (inactive) | -1.27 | -10.2 (active) | -4.71 (inactive) | -5.47 | -4.22 | 0.711 | -5.11 | -3.8 | -4.38 | -1.9 | -0.373 (inactive) | -0.935 | -2.3 | -6.99 (inactive)
C[N+](C)(C)CCCCCCNC(=O)[C@@H]1C[C@@H]2C(=O)NCC(=O)N2[C@@H]1c1cccc(OCCO)c1 | 1.73 (inactive) | 0.197 | 3.17 (inactive) | -1.25 (inactive) | 1.56 (inactive) | -1.95 (inactive) | 0.927 | -2.72 (inactive) | -4.12 (inactive) | -5.67 | -0.308 | 0.867 | -1.2 | -2.7 | 0.422 | -0.844 | -0.0181 (inactive) | -0.0934 | -1.39 | 1.46 (inactive)
C[C@]12C(=O)N(CCCO)[C@@H]3C(=O)N(c4ccc(Cl)cc4)CC=CC31O[C@@H]1/C=C\CCCOC(=O)C12 (stereo not given in full) | -0.511 (inactive) | -0.0203 | 1.29 (inactive) | 0.396 (inactive) | -0.423 (inactive) | 0.211 (inactive) | -0.332 | 1.53 (inactive) | 0.84 (inactive) | 2.71 | 0.348 | 0.922 | -0.114 | 0.14 | -0.191 | -0.665 | -1.25 (inactive) | -0.0538 | 1.18 | -0.0576 (inactive)
COc1ccc(CCNC(=O)[C@@H]2c3ccccc3C(=O)N(Cc3ccccc3)[C@H]2c2ccc(CO)cc2)cc1 | 1.81 (inactive) | 0.436 | 3.59 (inactive) | -0.275 (inactive) | 0.504 (inactive) | -0.508 (inactive) | 1.89 | -6.18 (inactive) | -0.909 (inactive) | -4.52 | 2.96 | 1.29 | 2.44 | -0.913 | 1.02 | 2.56 | 1.26 (inactive) | -0.192 | -0.502 | 0.577 (inactive)
C=C[C@H](C)[C@H](OC(=O)Nc1ccc(SC)cc1)c1ccc(O)c2ccccc12 | -1.61 (inactive) | -1.01 | 28.9 (active) | 10.2 (active) | 2.13 (inactive) | 0.867 (inactive) | 0.451 | -5.46 (inactive) | -0.825 (inactive) | 1.76 | -0.561 | -0.557 | -1.51 | -2.74 | -3.78 | -3.16 | -0.818 (inactive) | -0.939 | -1.51 | -1.12 (inactive)
CCOC(=O)C1=CC[C@@H](c2ccccc2)N(S(=O)(=O)c2ccc(C)cc2)[C@H]1C=C(C)C | -0.179 (inactive) | 0.129 | 2.27 (inactive) | 1.42 (inactive) | -0.627 (inactive) | 0.756 (inactive) | -0.459 | -0.0156 (inactive) | 1.39 (inactive) | 1.43 | -1.36 | -1.2 | -1.01 | -1.33 | -0.89 | 4.57 | -0.638 (inactive) | -1.01 | -1.79 | 1.26 (inactive)
